Bioassay records as filed in PubChem BioAssay.
Shown are actives, neighbours in structure and some others; about 32% of the full set was active somewhere.
CYP2C9 inhib: inhibitors of human CYP2C9; P11712; CYP2C9 Supersomes, luciferin-H conversion, luminescence; inhibition, % at 5 µM; actives 20% (n = 96,000); AID 777;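 active means blocking of liver enzyme CYP2C9 beyond about 50% at 5 µM, limit read from the data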
PostGolgi yeast: growth inhibition of a yeast mutant, post-Golgi transport screen. actives 0.9% (n = 98,000). post-Golgi transport phenotypic cell assay. AID 739. inhibition, % at 10 µM;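 further: yeast cells grown in 1536-well plates; yeast grown about 18 h at 30C before absorbance read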
CYP2C19 inh: human CYP2C19 inhibition; inhibition, % at 5 µM; actives 21% (n = 96,000); CYP2C19 Supersomes, luciferin-H EGE luminescence, 30 min;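 active means CYP2C19 inhibition above a set limit at 5 µM in the primary screen, cut at about 50% in these data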;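 further: plate controls were negative control wells for no effect and 2.5 mM tranylcypromine positive control for full effect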
Target sequence (P33261 whole entry, looked up): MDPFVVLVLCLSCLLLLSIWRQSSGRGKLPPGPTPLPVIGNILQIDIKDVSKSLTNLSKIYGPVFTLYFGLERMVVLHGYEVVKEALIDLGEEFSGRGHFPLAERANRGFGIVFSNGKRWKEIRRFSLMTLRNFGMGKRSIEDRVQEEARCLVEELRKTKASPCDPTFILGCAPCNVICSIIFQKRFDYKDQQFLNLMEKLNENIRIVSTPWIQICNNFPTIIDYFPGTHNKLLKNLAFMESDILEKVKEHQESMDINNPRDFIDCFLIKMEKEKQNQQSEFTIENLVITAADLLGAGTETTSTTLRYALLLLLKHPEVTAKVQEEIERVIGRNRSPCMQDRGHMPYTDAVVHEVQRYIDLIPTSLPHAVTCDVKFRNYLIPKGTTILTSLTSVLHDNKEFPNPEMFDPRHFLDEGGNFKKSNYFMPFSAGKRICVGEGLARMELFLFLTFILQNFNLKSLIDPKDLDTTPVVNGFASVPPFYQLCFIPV
CYP2C9 act: increases human cytochrome P450 2C9 activity; P11712; activation factor at 5 µM; actives 1.4% (n = 96,000); recombinant CYP2C9, luciferin-H conversion, luminescence; stronger effect = higher value; factor 1 = untreated enzyme, 0 = blocked;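 active means activation factor of 2 or more for CYP2C9 at a 5 µM dose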;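 further: 0 = sulfaphenazole-blocked wells and 1 = vehicle-only wells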
CYP2C19 activ: cytochrome P450 2C19 (human) activation; 96,000 tested, under 10 active; recombinant CYP2C19, luciferin-H EGE luminescence; stronger effect = higher value; 0 = fully inhibited enzyme, 1 = untreated enzyme; activation factor at 5 µM; P33261;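 active means activation factor of at least 2 at 5 µM in the primary screen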;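 further: 0 = wells with 2.5 mM tranylcypromine and 1 = vehicle-only wells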
PostGolgi ctrl: inhibits growth of the yeast control strain. actives 5% (n = 98,000). inhibition, % at 10 µM. AID 738. efflux-deficient yeast background strain, growth absorbance A615, 16 h
* marks the source's active call; other numbers are inactive results. Unless noted, no stated cut-off is given here; in the data, active means inhibition above about 30%; inactive means the rest.

`Cc1cc(NC(=O)CCC(=O)N(c2ccc(F)cc2)C2(C(=O)NC3CCCCC3)CCCC2)no1` gave CYP2C9 inhib 28.6, PostGolgi yeast 6.0, CYP2C19 inh 23.3, CYP2C9 act 0.7, CYP2C19 activ 0.8 and PostGolgi ctrl 39.3*.
`COC(=O)CC1=C(C)C(=O)CC2C(C)(C)CCCC12C` (configuration not stated) gave CYP2C9 inhib 17.0, PostGolgi yeast -2.3, CYP2C19 inh 57.2*, CYP2C9 act 0.8, CYP2C19 activ 0.4 and PostGolgi ctrl -3.5.
`O=c1oc2ccccc2cc1NCc1ccccc1O` gave CYP2C9 inhib 21.7, PostGolgi yeast 0.8, CYP2C19 inh 58.7*, CYP2C9 act 0.8, CYP2C19 activ 0.4 and PostGolgi ctrl 10.7.
For COc1cccc(C2C(C(N)=O)=C(C)Nc3nc(-c4ccccc4Cl)nn32)c1 (configuration not stated) the results were CYP2C9 inhib 33.8, PostGolgi yeast -11.3, CYP2C19 inh 60.4*, CYP2C9 act 0.7, CYP2C19 activ 0.4 and PostGolgi ctrl 0.1.
CC(=O)N1CCc2cc(S(=O)(=O)NC(C(=O)Nc3ccc4c(c3)OCCO4)C(C)C)ccc21 (configuration not stated) was read as CYP2C9 inhib 51.7*, PostGolgi yeast -1.7, CYP2C19 inh 38.9, CYP2C9 act 0.5, CYP2C19 activ 0.6 and PostGolgi ctrl 0.6.
Screening CCCCOc1ccc(NC(=O)C(=O)NCCC2=CCCCC2)cc1 returned CYP2C9 inhib -12.0, PostGolgi yeast -0.3, CYP2C19 inh -3.0, CYP2C9 act 1.1, CYP2C19 activ 1 and PostGolgi ctrl 1.7.
Screening COc1ccc(-n2c(Cc3cccn3C)nnc2SCC(=O)Nc2ccc(F)cc2)cc1 returned CYP2C9 inhib 49.2, PostGolgi yeast -8.0, CYP2C19 inh 28.3, CYP2C9 act 0.5, CYP2C19 activ 0.7 and PostGolgi ctrl 13.2.
Screening COc1ccc(NS(=O)(=O)c2ccc(OC)c3ccccc23)cn1 returned CYP2C9 inhib 85.2*, PostGolgi yeast -4.2, CYP2C19 inh 17.3, CYP2C9 act 0.1, CYP2C19 activ 0.8 and PostGolgi ctrl 1.0.
`CCn1c2ccccc2c2nc3ccccc3nc21` gave CYP2C9 inhib 22.2, PostGolgi yeast -4.4, CYP2C19 inh 19.5, CYP2C9 act 0.8, CYP2C19 activ 0.8 and PostGolgi ctrl 34.4*.
CCOc1cc(-c2nc(-c3ccncc3)no2)cc(OCC)c1OCC was read as CYP2C9 inhib 76.7*, PostGolgi yeast -5.5, CYP2C19 inh 61.2*, CYP2C9 act 0.2, CYP2C19 activ 0.4 and PostGolgi ctrl 9.5.
For C=CCN(CC=C)S(=O)(=O)c1ccc(NC(=S)NC(=O)c2ccc(-c3ccccc3)cc2)cc1 the results were CYP2C9 inhib 61.6*, PostGolgi yeast 1.1, CYP2C19 inh 33.8, CYP2C9 act 0.4, CYP2C19 activ 0.7 and PostGolgi ctrl -11.5.
For O=S(=O)(Cc1ccccc1Cl)CC(O)COc1ccccc1Cl (configuration not stated) the results were CYP2C9 inhib -10.5, PostGolgi yeast -0.8, CYP2C19 inh 37.2, CYP2C9 act 1.1, CYP2C19 activ 0.6 and PostGolgi ctrl 0.8.
Cc1ccc(-c2nn(-c3ccccc3)cc2/C=N/NS(=O)(=O)c2ccccc2)cc1 was read as CYP2C9 inhib 65.8*, PostGolgi yeast -5.3, CYP2C19 inh 26.6, CYP2C9 act 0.3, CYP2C19 activ 0.7 and PostGolgi ctrl 8.6.
`CCCCc1[nH]c(=O)c(C#N)c2c1CCCC2` gave CYP2C9 inhib 23.5, PostGolgi yeast -2.3, CYP2C19 inh 7.6, CYP2C9 act 0.8, CYP2C19 activ 0.9 and PostGolgi ctrl 8.6.
For CCOC(=O)c1nnn(CC(=O)Nc2ccccc2OC)c1C(=O)OCC the results were CYP2C9 inhib 44.0, PostGolgi yeast -5.0, CYP2C19 inh 54.7*, CYP2C9 act 0.6, CYP2C19 activ 0.5 and PostGolgi ctrl 9.9.
For COC(=O)c1ccccc1NC(=O)NCc1ccc2c(c1)OCO2 the results were CYP2C9 inhib 24.8, PostGolgi yeast 5.0, CYP2C19 inh 52.2*, CYP2C9 act 0.8, CYP2C19 activ 0.5 and PostGolgi ctrl -4.6.
Screening CN(CC(=O)Nc1ccc(C#N)cc1)Cc1ccc(Cl)c(Cl)c1 returned CYP2C9 inhib 45.2, PostGolgi yeast 4.2, CYP2C19 inh 38.9, CYP2C9 act 0.5, CYP2C19 activ 0.6 and PostGolgi ctrl 33.5*.
